Where “and” joins values, the source holds several entries; their conditions need not be identical. Equal values may be shown once. Inconclusive results are not listed. Some structures have more than one record in an assay (separate samples or runs), and their calls can disagree. Calls of active or inactive are those of the source. Unless noted, the call rests on the fitted dose curve.
What was measured:
[1] = Nuclear factor erythroid 2-related factor 2/antioxidant responsive element (Nrf2/ARE) small molecule agonists: qHTS cell viability counter screen in human keratinocytes (AID 1919968; active means well fitted curve in the direction sought with a large enough effect in the repeat runs; an effect the other way counts as inactive or inconclusive; further: nearly all actives have a fitted effect of over 55% in size; further: potency means the concentration at half of the fitted maximal effect)
In short: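 Cytotoxicity was multiplexed with the Nrf2/ARE luciferase assay in the same wells. Stably transfected HaCaT keratinocytes were treated with test compounds for 23 h at 37 C. Cell viability was then measured by CellTiter-Fluor fluorescence.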

[2] = Nuclear factor erythroid 2-related factor 2/antioxidant responsive element (Nrf2/ARE) small molecule agonists: luciferase reporter gene qHTS assay in human keratinocytes (AID 1919969); further: nearly all actives have a fitted effect of over 35% in size; further: potency means the concentration at half of the fitted maximal effect
[3] = target: Gonadotropin-releasing hormone receptor (Homo sapiens) (UniProt P30968); assay: Human gonadotropin-releasing hormone receptor (GnRHR) small molecule agonists, calcium flux assay in GnRHR-HEK293 cells (AID 1920063); further: nearly all actives have a fitted effect of over 35% in size
Gonadotropin-releasing hormone receptor (Homo sapiens), sequence (P30968 whole entry, looked up): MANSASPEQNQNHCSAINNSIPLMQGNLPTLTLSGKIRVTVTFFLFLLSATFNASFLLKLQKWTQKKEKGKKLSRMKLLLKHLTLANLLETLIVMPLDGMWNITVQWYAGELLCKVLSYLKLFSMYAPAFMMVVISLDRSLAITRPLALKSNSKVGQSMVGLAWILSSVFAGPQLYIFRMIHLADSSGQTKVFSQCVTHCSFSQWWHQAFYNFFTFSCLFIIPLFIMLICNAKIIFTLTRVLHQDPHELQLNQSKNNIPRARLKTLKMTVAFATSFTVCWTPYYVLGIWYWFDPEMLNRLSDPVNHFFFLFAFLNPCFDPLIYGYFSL
In short: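 Agonist activity was measured as intracellular calcium flux in HEK293 cells engineered to stably express human GnRHR. After dye loading for 1 hour at 37 C, compounds in DMSO were added and fluorescence was followed for 3 minutes.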

[4] = target: KiSS-1 receptor (Homo sapiens) (UniProt Q969F8); assay: Human kisspeptin (KISS1R) small molecule agonists, calcium flux assay in KISS1R-HEK293 cells (AID 1920064; active means well fitted curve in the direction sought with a large enough effect in the repeat runs; an effect the other way counts as inactive or inconclusive)
KiSS-1 receptor (Homo sapiens), sequence (Q969F8 whole entry, looked up): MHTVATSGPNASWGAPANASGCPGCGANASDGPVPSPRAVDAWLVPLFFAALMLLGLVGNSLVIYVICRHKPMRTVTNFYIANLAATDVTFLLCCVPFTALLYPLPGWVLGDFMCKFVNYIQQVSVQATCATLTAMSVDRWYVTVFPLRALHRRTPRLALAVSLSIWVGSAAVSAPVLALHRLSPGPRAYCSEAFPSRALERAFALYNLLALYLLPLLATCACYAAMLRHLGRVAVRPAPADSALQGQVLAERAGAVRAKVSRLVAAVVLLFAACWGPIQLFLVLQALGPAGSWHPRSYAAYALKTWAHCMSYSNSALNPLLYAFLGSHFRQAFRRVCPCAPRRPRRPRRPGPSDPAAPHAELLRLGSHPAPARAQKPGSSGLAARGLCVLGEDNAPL
In short: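 Agonist activity is monitored as intracellular calcium rise in engineered HEK293 cells carrying human KISS1R. Cells are dye-loaded for 1 h at 37 C before compound addition, and fluorescence is recorded for 3 min.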

[5] = G protein-coupled receptor (GPCR) small molecule agonists, calcium flux assay: HEK293 wild type cell line counter screen (AID 1920065)
In short: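 Seed cells, incubate 18 h (37 C, 5% CO2); add calcium dye, 1 h at 37 C; pin-transfer compounds, ATP control or DMSO; read fluorescence 480/540 nm each second for 3 min.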

[6] = p53 small molecule agonists, cell-based qHTS assay with human liver microsomes (AID 1963577);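 further: p53 response element beta-lactamase reporter cells with liver microsomes plus NADPH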
In short: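 With metabolic activation: human liver microsomes (0.5 mg/mL final) plus NADPH (0.5 mg/mL final) added alongside compounds to p53RE-bla cells; 16 h 37 C exposure; beta-lactamase read by LiveBLAzer fluorescence.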

[7] = p53 small molecule agonists, cell-based qHTS assay with rat liver microsomes (AID 1963578)
In short: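 Metabolic activation by rat liver microsomes and NADPH, each 0.5 mg/mL final, added right after compounds to p53RE-bla reporter cells (4,000/well, plated 5 h earlier). 16 h at 37 C, then LiveBLAzer substrate for 2 h at room temperature in the dark; fluorescence read-out.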

[8] = p53 small molecule agonists, cell-based qHTS assay with human liver microsomes: qHTS cell viability counter screen (AID 1963579); further: nearly all actives have a fitted effect of over 45% in size; further: potency means the concentration at half of the fitted maximal effect
In short: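 Metabolic activation used human liver microsomes and NADPH, both 0.5 mg/mL final, over 16 hours at 37 C on p53RE-bla cells (4,000/well). Cytotoxicity measured by CellTiter-Glo luminescence, 30 min at room temperature.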

[9] = p53 small molecule agonists, cell-based qHTS assay with rat liver microsomes: qHTS cell viability counter screen (AID 1963580); further: nearly all actives have a fitted effect of over 45% in size; further: potency means the concentration at half of the fitted maximal effect
In short: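 Luminescent ATP readout (CellTiter-Glo, 30 min at room temperature) reports viability of p53RE-bla HCT-116 cells after 16 h at 37 C with test compounds under metabolic activation by rat liver microsomes and NADPH at 0.5 mg/mL final each.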

[10] = p53 small molecule agonists, cell-based qHTS assay: qHTS cell viability counter screen (AID 1963581); further: nearly all actives have a fitted effect of over 45% in size
In short: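 Viability was counter-screened in parallel with the p53 agonist reporter by measuring intracellular ATP luminescence in the same HCT-116 p53RE-bla wells after 16 h compound treatment at 37 C.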

[11] = p53 small molecule agonists, cell-based qHTS assay (AID 1963582; active means well fitted activation curve with a large enough effect in the signal ratio in the repeat runs, not every such curve was filed as active; the % refers to the signal ratio)
In short: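 Cells carrying a p53-responsive bla reporter are treated with test compounds for 16 h at 37 C; beta-lactamase activity is then detected with LiveBLAzer B/G FRET substrate after 2 h at room temperature.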

[12] = target: 5-hydroxytryptamine receptor 2A (Homo sapiens) (UniProt P28223); assay: 5-hydroxytryptamine receptor 2A (HTR2A) small molecule antagonists, cell-based qHTS assay (AID 1963586); further: nearly all actives have a fitted effect of over 45% in size; further: potency means the concentration at half of the fitted maximal effect
5-hydroxytryptamine receptor 2A (Homo sapiens), sequence (P28223 whole entry, looked up): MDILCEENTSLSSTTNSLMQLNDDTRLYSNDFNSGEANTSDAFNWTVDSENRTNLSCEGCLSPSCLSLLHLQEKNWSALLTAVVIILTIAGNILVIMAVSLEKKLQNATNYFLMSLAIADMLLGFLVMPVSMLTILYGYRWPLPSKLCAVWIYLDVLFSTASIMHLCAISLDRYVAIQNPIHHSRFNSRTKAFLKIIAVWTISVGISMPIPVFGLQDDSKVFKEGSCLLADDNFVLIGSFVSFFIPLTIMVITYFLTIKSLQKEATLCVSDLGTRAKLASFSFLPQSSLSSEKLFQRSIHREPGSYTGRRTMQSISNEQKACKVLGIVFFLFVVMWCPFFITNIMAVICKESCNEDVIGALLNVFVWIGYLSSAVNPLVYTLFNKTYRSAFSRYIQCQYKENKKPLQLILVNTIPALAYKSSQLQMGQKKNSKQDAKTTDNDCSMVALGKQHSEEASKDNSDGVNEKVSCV
In short: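 CHO cells stably expressing human HTR2A were plated for 18 h at 37 C, then loaded with calcium dye for 1 h. Compounds were preincubated 5 min at room temperature before DOI (4 nM solution) was added. Kinetic fluorescence was read for 3 min.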

[13] = target: 5-hydroxytryptamine receptor 2A (Homo sapiens) (UniProt P28223); assay: 5-hydroxytryptamine receptor 2A (HTR2A) small molecule agonists, cell-based qHTS assay (AID 1963587); further: nearly all actives have a fitted effect of over 30% in size
In short: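 HTR2A-CHO cells, plated 18 h at 37 C/5% CO2, dye-loaded 1 h at 37 C; compounds in DMSO added by pin tool (agonist mode). Intracellular calcium flux read as kinetic fluorescence on FDSS over 2 min at 1 s intervals.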

[14] = target: Muscarinic acetylcholine receptor M1 (Homo sapiens) (UniProt P11229); assay: Cholinergic receptor muscarinic 1 (CHRM1) small molecule antagonists, cell-based qHTS assay (AID 1963588); further: nearly all actives have a fitted effect of over 40% in size
Muscarinic acetylcholine receptor M1 (Homo sapiens), sequence (P11229 whole entry, looked up): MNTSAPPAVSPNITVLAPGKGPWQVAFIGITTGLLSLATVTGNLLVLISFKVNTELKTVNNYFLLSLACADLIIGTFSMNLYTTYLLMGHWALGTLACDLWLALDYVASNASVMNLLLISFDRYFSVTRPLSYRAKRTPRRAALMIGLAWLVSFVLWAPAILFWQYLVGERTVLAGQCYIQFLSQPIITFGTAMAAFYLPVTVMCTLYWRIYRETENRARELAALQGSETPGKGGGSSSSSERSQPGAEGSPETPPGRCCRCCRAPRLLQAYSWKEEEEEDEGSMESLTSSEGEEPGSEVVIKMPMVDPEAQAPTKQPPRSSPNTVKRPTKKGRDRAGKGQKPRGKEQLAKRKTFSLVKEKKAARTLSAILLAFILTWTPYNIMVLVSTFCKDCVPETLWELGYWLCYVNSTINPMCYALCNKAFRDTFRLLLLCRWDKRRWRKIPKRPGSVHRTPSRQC
In short: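 Compounds were tested at 15 concentrations in three independent runs. Dye-loaded CHRM1-CHO cells were exposed 5 min at room temperature before stimulation by acetylcholine added at 50nM. Intracellular calcium was read kinetically on FDSS for 3 min.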

[15] = target: Muscarinic acetylcholine receptor M1 (Homo sapiens) (UniProt P11229); assay: Cholinergic receptor muscarinic 1 (CHRM1) small molecule agonists, cell-based qHTS assay (AID 1963589); further: nearly all actives have a fitted effect of over 35% in size
In short: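 Cells were plated and incubated 18 h at 37 C/5% CO2, loaded with calcium dye for 1 h at 37 C, then treated with compounds in DMSO. Fluorescence was recorded kinetically at 1 sec intervals.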

[16] = cAMP Responsive Elements (CRE) small molecule antagonists, cell-based qHTS assay (AID 1963591; active means well fitted inhibition curve with a large enough effect in the signal ratio in the repeat runs, not every such curve was filed as active; the % refers to the signal ratio)
In short: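 Cells (CRE-bla HEK 293T, DMEM with 10% dialyzed FBS and 25 mM HEPES) are seeded and incubated 18 h. Compounds are added with NKH477 agonist at 0.25 uM final for 3 h, then FRET substrate for 2 h.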

[17] = target: Beta-2 adrenergic receptor (Homo sapiens) (UniProt P07550); assay: Adrenergic beta2 receptor (ADRB2) small molecule antagonists, cell-based qHTS assay (AID 1963592); further: series mostly up to about 92 µM; nearly all actives have a fitted effect of over 50% in size
Beta-2 adrenergic receptor (Homo sapiens), sequence (P07550 whole entry, looked up): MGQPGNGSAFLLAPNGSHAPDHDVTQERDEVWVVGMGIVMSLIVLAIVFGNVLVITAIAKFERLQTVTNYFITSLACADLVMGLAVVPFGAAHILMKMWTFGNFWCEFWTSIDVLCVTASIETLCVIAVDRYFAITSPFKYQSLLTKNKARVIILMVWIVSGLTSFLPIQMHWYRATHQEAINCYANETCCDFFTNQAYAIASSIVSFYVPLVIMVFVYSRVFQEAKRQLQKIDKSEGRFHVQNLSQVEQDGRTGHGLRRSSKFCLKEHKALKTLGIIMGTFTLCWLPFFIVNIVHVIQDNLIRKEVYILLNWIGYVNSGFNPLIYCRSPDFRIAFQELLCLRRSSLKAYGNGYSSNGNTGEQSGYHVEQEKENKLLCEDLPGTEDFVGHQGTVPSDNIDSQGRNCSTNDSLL
In short: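 Assay format: CHO-ADRB2 cells, 18-20hr seeding at 37C/5% CO2, then compound plus 1nM isoproterenol agonist mix for 0.5hr RT. Homogeneous time-resolved fluorescence cAMP detection after 1hr, expressed as 665/615 nm ratio.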

[18] = target: D(2) dopamine receptor (Homo sapiens) (UniProt P14416); assay: Dopamine D2 receptor (DRD2) small molecule antagonists, cell-based qHTS assay (AID 1963595; active means well fitted inhibition curve with a large enough effect in the signal ratio in the repeat runs, with a control signal flat; the % refers to the signal ratio)
D(2) dopamine receptor (Homo sapiens), sequence (P14416 whole entry, looked up): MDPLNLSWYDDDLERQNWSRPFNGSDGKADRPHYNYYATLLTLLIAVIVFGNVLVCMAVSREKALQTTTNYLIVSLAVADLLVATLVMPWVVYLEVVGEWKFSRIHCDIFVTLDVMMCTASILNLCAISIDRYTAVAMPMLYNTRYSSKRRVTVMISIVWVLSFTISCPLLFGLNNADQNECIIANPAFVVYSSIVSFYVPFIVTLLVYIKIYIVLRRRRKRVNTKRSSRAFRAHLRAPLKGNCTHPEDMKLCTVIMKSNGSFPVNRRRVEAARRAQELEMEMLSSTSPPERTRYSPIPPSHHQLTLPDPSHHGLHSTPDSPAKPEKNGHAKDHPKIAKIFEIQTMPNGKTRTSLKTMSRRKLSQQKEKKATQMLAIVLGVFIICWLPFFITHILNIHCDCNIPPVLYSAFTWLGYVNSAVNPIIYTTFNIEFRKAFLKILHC
In short: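 Antagonist mode in DRD2-HEK293 cells: after compound addition with 0.1 mM Ro20-1724, cells received quinpirole (12 nM) and NKH477 (200 nM) for 30 min at room temperature; HTRF cAMP read after 1 h detection.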

[19] = target: D(2) dopamine receptor (Homo sapiens) (UniProt P14416); assay: Dopamine D2 receptor (DRD2) small molecule agonists, cell-based qHTS assay (AID 1963594); further: nearly all actives have a fitted effect of over 35% in size
In short: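 HEK293 cells stably expressing DRD2 were cultured 24 h at 37 C, then given Ro20-1724 (0.1 mM final) and compounds for 10 min at room temperature. NKH477 (200nM) was then added for 30 min. cAMP was read by HTRF.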

[20] = cAMP Responsive Elements (CRE) small molecule agonists, cell-based qHTS assay (AID 1963590)
In short: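 Cells carrying a CRE-driven beta-lactamase reporter (HEK 293T) are seeded, incubated overnight (18 h), and treated with test compounds for 3 h at 37 C; reporter activity is then detected with a FRET substrate after 2 h at room temperature.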

Measured: Potency

CC1(C)CO[C@@H](CC(=O)O)CN1
not listed: [19] | [20]
inactive: all other assays above

CC(C)(C)CC(C)(C)c1ccc(O)c(-n2nc3ccccc3n2)c1
active: [1] 48.6 µM
not listed: [20]
inactive: all other assays above

c1ccc2cnccc2c1
not listed: [20]
inactive: all other assays above

Oc1ccc(Sc2ccc(O)cc2)cc1
active: [2] 57.2 µM
not listed: [20]
inactive: all other assays above

CCC(CO)CO
not listed: [16]
inactive: all other assays above

O=S(=O)(O)c1cccc(S(=O)(=O)O)c1
not listed: [20]
inactive: all other assays above

CCSC(=O)N(CC)CC
not listed: [16] | [17] | [18]
inactive: all other assays above

CC(C=O)c1ccccc1 (stereo not drawn)
not listed: [20]
inactive: all other assays above

C=CC(C)(O)CC/C=C(/C)CCC=C(C)C (stereo not drawn)
not listed: [18] | [20]
inactive: all other assays above

CCCCNc1ccccc1
not listed: [20]
inactive: all other assays above

CC(=O)OCCN(CCOC(C)=O)c1ccc(N=Nc2ccc([N+](=O)[O-])cc2C#N)cc1
not listed: [16] | [19]
inactive: all other assays above

COc1cc(/C=C/C(N)=O)cc(OC)c1OC
not listed: [18] | [20]
inactive: all other assays above

CCCCCCCC(=O)OCCCCCC
not listed: [18] | [20]
inactive: all other assays above

CCCCOC(O)CC (stereo not drawn)
not listed: [20]
inactive: all other assays above

O=C(OCCOCCO)c1ccccc1Nc1cccc(C(F)(F)F)c1
not listed: [20]
inactive: all other assays above

CCOc1ccccc1C(N)=O
inactive and 33.5 µM (active): [2]
not listed: [20]
inactive: all other assays above

COc1cccc(OC)c1C(=O)O
not listed: [20]
inactive: all other assays above

C=CC(C)(O)CC/C=C(\C)CC (stereo not drawn)
not listed: [20]
inactive: all other assays above

O=C(O)c1cc(=O)c2ccccc2o1
not listed: [20]
inactive: all other assays above

CC1CC(O)CC(C)(C)C1 (stereo not drawn)
not listed: [20]
inactive: all other assays above

CC#N
not listed: [16] | [18]
inactive: all other assays above

COc1cc(C=O)ccc1OC(=O)C(C)C
not listed: [20]
inactive: all other assays above

c1ccc(CNCc2ccccc2)cc1
active: [12] 8.4 µM
not listed: [20]
inactive: all other assays above

CCCCCC(C)=O
inactive and 28.9 µM (active): [9]
inactive and 27.3 µM (active): [2]
inactive and 12.9 µM (active): [8]
not listed: [16]
inactive: all other assays above

CC(C)CC(C)(N)C#N (stereo not drawn)
not listed: [16]
inactive: all other assays above

CC(=O)N[C@@H](CC(C)C)C(=O)O
not listed: [20]
inactive: all other assays above

Nc1ccc(N=Nc2ccccc2)c(N)n1
active: [1] 30.8 µM | [2] 1.73 µM and 2.73 µM and 2.37 µM
not listed: [16] | [17]
inactive: all other assays above

O=Cc1cc2ccccc2o1
not listed: [18] | [20]
inactive: all other assays above

CC(C)S
not listed: [18] | [20]
inactive: all other assays above

O=C(O)c1cc(C(=O)O)cc([N+](=O)[O-])c1
not listed: [20]
inactive: all other assays above

C=CCS(=O)(=O)O
not listed: [20]
inactive: all other assays above
